Potency and affinity values are given separately.
Key:
Staphylococcus aureus = settings: Concentration 32 ug.mL-1;; ASSAY_TEST Inhibition of Bacterial Growth; detection method Absorption (OD600); MEDIA CAMHB; plate type 384well; NBS; CORNING #3640; time 18 hr
Escherichia coli = settings: Concentration 32 ug.mL-1;; ASSAY_TEST Inhibition of Bacterial Growth; detection method Absorption (OD600); MEDIA CAMHB; plate type 384well; NBS; CORNING #3640; time 18 hr

Compound	Inhibition (Staphylococcus aureus)	Inhibition (Escherichia coli)
O=C(Cn1nc2c3cc(-c4ccc(F)cc4)nn3ccn2c1=O)Nc1ccc2c(c1)OCCO2	10.64%	1.96%
O=c1n(Cc2cccc(Br)c2)nc2ccc(-c3ccccc3)nn12	4.53%	-3.48%
Cc1c(Cl)cccc1NC(=O)Cn1nc2c3c4c(sc3ncn2c1=O)CCCCC4	3.69%	-0.38%
COc1ccc(CNC(=O)Cn2nc3c(N4CCN(c5ccccc5)CC4)nccn3c2=O)cc1	21.01%	2.9%
N#Cc1ccc(NC(=O)Cn2nc3c(Oc4ccccc4)nccn3c2=O)cc1	-0.45%	-6.5%
Cc1cc(C)cc(N(Cc2cccc(Cl)c2)S(=O)(=O)c2cccn3cnnc23)c1	7.13%	-3.73%
COc1ccc(NC(=O)Cn2nc3c4c5c(sc4ncn3c2=O)CCCC5)cc1	2.3%	-5.34%
COc1ccc(Cl)cc1NC(=O)CSc1nnc2c(=O)n(-c3ccc(C)c(C)c3)ccn12	15.8%	-1.54%
Cc1cc2nn(CC(=O)Nc3ccccc3F)c(=O)n2c(Nc2ccc(F)c(C)c2)n1	11.73%	-0.72%
Cc1cc(C)c(NC(=O)CSc2nnc3ccc(C(=O)Nc4cccc(F)c4)cn23)c(C)c1	12.67%	2.09%
O=c1c2nnc(SCc3ccc(Cl)cc3)n2ccn1-c1ccc(F)cc1	4.01%	2.84%
Cc1nnc2ccc(S(=O)(=O)N(Cc3ccccc3F)c3ccc(Cl)cc3)cn12	-12.68%	-19.04%
Cc1nnc2c(SCC(=O)N3CCN(c4ccc(F)cc4)CC3)nc3ccccc3n12	9.13%	7.96%
Cc1cc2nn(CC(=O)Nc3ccc(F)c(F)c3)c(=O)n2c(Nc2ccc(C)c(F)c2)n1	7.73%	-3.04%
Cc1ccc(Cl)cc1NC(=O)Cn1c(=O)c2nnc(C(C)C)n2c2ccccc21	2.92%	-2.02%
CCCCn1c(=O)c2sccc2n2c(=O)n(CC(=O)c3ccc(OC)c(OC)c3)nc12	13.6%	0.21%
CCc1nnc2c(SCC(=O)Nc3ccc(C)cc3Cl)nc3ccccc3n12	2.52%	2.69%
COc1ccc(N2CCN(C(=O)Cn3nc4c(Oc5ccccc5)nccn4c3=O)CC2)cc1	16.39%	4.58%
Cc1ccc(NC(=O)Cn2nc3c4c5c(sc4ncn3c2=O)CCCC5)c(Cl)c1	-4.74%	-9.07%
Cc1ccc(Sc2nccn3c(=O)n(CC(=O)Nc4cc(Cl)ccc4C)nc23)c(C)c1	-0.43%	-11.77%
CCc1nnc2c(S(=O)(=O)N(Cc3cccc(C)c3)c3cccc(Cl)c3)cccn12	2.53%	-7.38%
CCCCn1c(=O)c2sccc2n2c(=O)n(CC(=O)N3CCCC(C(=O)OCC)C3)nc12 (stereo not drawn)	0.89%	-5.26%
CCOc1ccc(-n2ccn3c(SCC(=O)NCc4ccc(Cl)cc4)nnc3c2=O)cc1	4.19%	3.75%
COc1ccc(-c2cc3c4nn(CC(=O)Nc5cccc(OC)c5)c(=O)n4ccn3n2)cc1	-3.02%	-0.95%
C=Cc1ccc(CN(c2ccc(C(C)C)cc2)S(=O)(=O)c2cccn3cnnc23)cc1	7.94%	0.1%

Compound	Inhibition (Staphylococcus aureus)	Inhibition (Escherichia coli)
COc1ccc(C(=O)CSc2nnc3c(=O)n(-c4cccc(OC)c4)ccn23)cc1	14.49%	-2.33%
CN(C)c1nc2ccccc2n2c(=O)n(CC(=O)Nc3ccc4c(c3)OCO4)nc12	1.33%	1.96%
COc1ccccc1CNC(=O)Cn1nc2c(SCc3ccc(Cl)cc3)nccn2c1=O	6.37%	-3.98%
Cc1ccc(CNC(=O)CSc2nnc3c(=O)n(-c4ccccc4)ccn23)cc1	12.76%	0.71%
CCCCc1ccc(NC(=O)Cn2c(=O)c3nnc(CCC)n3c3ccccc32)cc1	2.94%	-1.42%
COc1ccccc1-n1ccn2c(SCc3ccccc3F)nnc2c1=O	11.33%	-2.76%
O=C(Cn1nc2nc(Nc3ccc(F)cc3)ccn2c1=O)N1CCCc2ccccc21	5.55%	-6.76%
Cc1cc2nn(CC(=O)Nc3cc(F)ccc3C)c(=O)n2c(Nc2ccc(C)c(F)c2)n1	2.63%	-8.01%
O=c1n(Cc2cccc(Cl)c2)nc2ccc(-c3ccccc3)nn12	13.35%	0.79%
COC(=O)c1ccc(NC(=O)Cn2nc3c4cc(-c5ccc(Cl)cc5)nn4ccn3c2=O)cc1	1.97%	4.04%
Cc1ccc(-c2cc3c4nn(CC(=O)Nc5ccc6c(c5)OCO6)c(=O)n4ccn3n2)cc1C	-8.73%	-12.23%
CCc1ccc(NC(=O)CSc2nnc3c(=O)n(-c4ccccc4)ccn23)cc1	7.36%	-2.07%
COC(=O)c1ccc(NC(=O)Cn2nc3ccc(SCc4ccc(Cl)cc4)nn3c2=O)cc1	18.39%	1.59%
COc1ccc(CNC(=O)CSc2nnc3c4cc(-c5ccccc5)nn4ccn23)cc1	9.71%	1.16%
COc1cccc(CN(c2ccccc2)S(=O)(=O)c2ccc3nncn3c2)c1	6.2%	-8.56%
COc1ccc(-c2cc3c4nnc(SCC(=O)Nc5cc(F)ccc5C)n4ccn3n2)cc1	-23.41%	-20.36%
Cc1nnc2ccc(S(=O)(=O)N(Cc3ccccc3F)c3cc(F)cc(F)c3)cn12	-3.63%	-18.18%
COc1cc(NC(=O)Cn2nc3c(Oc4ccccc4)nccn3c2=O)cc(OC)c1	11.4%	1.31%
CCc1ccc(N(Cc2ccc(C)cc2)S(=O)(=O)c2cccn3c(C)nnc23)cc1	16.56%	0.51%
CCOc1ccc(C(=O)Cn2nc3n(Cc4ccccc4OC)c(=O)c4sccc4n3c2=O)cc1	-7.18%	-6.25%
Cc1cc2nn(CC(=O)Nc3ccc(F)cc3)c(=O)n2c(Nc2ccccc2C)n1	11.27%	1.51%
CSc1cccc(NC(=O)Cn2nc3ccc(C(=O)NCc4ccccc4)cn3c2=O)c1	5.85%	-2.4%
CC(C)(C)OC(=O)CN(c1ccc2c(c1)OCCO2)S(=O)(=O)c1ccc2nncn2c1	6.06%	-4.04%
CCOC(=O)c1cccc(NC(=O)Cn2nc3c(Oc4cccc(C)c4C)nccn3c2=O)c1	-16.27%	-3.26%

Source: ChEMBL document CHEMBL4513146, “CO-ADD screening of Karazin Kharkiv National University (Ukraine) compounds”
